# Measured values: PubChem BioAssay
# Values without a mark were called inactive. Calls of active or inactive are those of the source.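 Rule for the calls, unless noted: active = mean inhibition above 46.68%, the untreated control wells mean plus 3 SD; inactive = the rest.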
# What was measured:
# [1] = target: Nuclear receptor coactivator 1 (Homo sapiens) (UniProt Q15788); assay: NCOA1 GAL4-fusion reporter inhibition – cell-based, luminescence, quadruplicate, confirmation (AID 588820); conditions: HEK293 GAL4-SRC1 luciferase reporter, at 3.6 µM, hits give high values;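 note: 0% = DMSO wells and 100% = gossypol 36 µM treated wells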
# [2] = repression of VP16-driven luciferase reporter – cell-based, luminescence, high throughput, counter-screen for SRC1 inhibitor project (AID 588824; in the data active = inhibition above about 25%); conditions: cell-based VP16 transactivation luciferase luminescence; at 3.6 µM; hits give high values
# Sequence of Nuclear receptor coactivator 1 (Homo sapiens) (Q15788 whole entry, looked up, the tested form may be a part): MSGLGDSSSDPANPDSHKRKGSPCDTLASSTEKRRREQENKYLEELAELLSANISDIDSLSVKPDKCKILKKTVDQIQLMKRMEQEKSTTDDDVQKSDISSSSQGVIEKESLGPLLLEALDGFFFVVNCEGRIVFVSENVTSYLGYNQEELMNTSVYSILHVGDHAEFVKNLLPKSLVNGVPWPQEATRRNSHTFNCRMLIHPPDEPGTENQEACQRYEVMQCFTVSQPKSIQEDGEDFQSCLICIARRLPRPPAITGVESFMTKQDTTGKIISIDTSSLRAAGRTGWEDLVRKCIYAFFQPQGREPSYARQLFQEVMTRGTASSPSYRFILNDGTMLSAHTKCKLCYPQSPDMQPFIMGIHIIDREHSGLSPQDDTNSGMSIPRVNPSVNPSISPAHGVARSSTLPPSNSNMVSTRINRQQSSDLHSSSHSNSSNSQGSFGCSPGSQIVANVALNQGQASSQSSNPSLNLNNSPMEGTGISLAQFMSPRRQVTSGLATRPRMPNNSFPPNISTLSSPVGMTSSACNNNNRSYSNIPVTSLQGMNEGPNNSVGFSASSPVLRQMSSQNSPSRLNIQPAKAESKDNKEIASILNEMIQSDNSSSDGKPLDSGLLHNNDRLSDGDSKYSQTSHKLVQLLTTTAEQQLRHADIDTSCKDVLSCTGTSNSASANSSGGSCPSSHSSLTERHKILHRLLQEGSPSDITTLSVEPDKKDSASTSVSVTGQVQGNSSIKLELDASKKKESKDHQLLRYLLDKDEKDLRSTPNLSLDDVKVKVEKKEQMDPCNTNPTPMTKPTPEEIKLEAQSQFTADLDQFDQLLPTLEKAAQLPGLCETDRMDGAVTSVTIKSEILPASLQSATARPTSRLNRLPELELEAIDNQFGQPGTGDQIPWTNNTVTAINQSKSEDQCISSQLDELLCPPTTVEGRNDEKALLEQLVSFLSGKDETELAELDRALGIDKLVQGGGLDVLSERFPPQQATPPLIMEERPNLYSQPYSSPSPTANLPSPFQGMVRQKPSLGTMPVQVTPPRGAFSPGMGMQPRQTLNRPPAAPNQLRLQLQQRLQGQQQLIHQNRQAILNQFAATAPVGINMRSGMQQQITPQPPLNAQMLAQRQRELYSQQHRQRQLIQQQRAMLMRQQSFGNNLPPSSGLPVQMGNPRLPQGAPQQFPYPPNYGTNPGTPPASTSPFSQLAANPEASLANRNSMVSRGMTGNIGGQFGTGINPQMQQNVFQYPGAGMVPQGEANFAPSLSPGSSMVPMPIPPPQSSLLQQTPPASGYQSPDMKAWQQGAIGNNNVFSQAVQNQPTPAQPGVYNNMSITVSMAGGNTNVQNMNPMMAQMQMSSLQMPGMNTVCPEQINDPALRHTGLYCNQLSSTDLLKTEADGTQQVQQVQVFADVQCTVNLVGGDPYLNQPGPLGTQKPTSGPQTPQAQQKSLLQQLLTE
Compound,inhibition [1] [%],inhibition [2]
COc1ccc(C(=O)Nc2ccnn2C2CCN(C3CCC3)CC2)cc1,-28.9,-0.43%
O=C(NCCS(=O)(=O)N1CCN(c2cccc(Cl)c2)CC1)C1CC1,-3.41,18.9%
CCC1CCCCN1C(=O)CSc1nc(N)cc(=O)[nH]1 (centres undefined),-15.7,-3.43%
CNc1snc(C)c1C(=O)OCC(=O)Nc1ccc(C)cc1F,3.09,-1.51%
Cc1ccc(S(=O)(=O)Nc2c(NC3CCCCC3)c3ccccc3oc2=O)c(C)c1,15.7,13.5%
COc1ccccc1CNC(=O)C(=O)NCCC1CCCCN1S(=O)(=O)c1ccc(C)cc1 (centres undefined),26.4,7.29%
COc1ccc(CN2CCN(C(=O)CCC(=O)Nc3nnc(C(F)(F)F)s3)CC2)cc1F,-1.74,-4.2%
COc1ccc(C2c3cc(OC)c(OC)cc3CCN2S(C)(=O)=O)cc1OC (centres undefined),9.85,9.73%
COc1cc(C(=O)O)cc(NC(=O)c2ccco2)c1OC,-9.74,2.33%
c1ccc(Cc2nnc3sc(-c4ccncc4)nn23)cc1,5.92,-1.52%
O=C(c1nnsc1S(=O)c1ccc(Cl)cc1)N1CCOCC1 (centres undefined),-24.9,-6.26%
CC(=O)C1=C(C)NC2=C(C(=O)CC(C)(C)C2)C1C (centres undefined),28,15.6%
O=C(Nc1sc2c(c1C(=O)NCCCO)CCCC2)c1ccccc1,-30.3,-14.6%
O=C(Nc1ccc(S(=O)(=O)N2CCCCC2)cc1)C1CCN(C(=O)c2ccc(F)cc2)CC1,7.57,-1.11%
COc1ccccc1-c1cccc(-c2nc(C(=O)N3CCCCC3)cc3c2[C@H](CCO)N(S(=O)C(C)(C)C)C3)c1 (some centres undefined),-56.9,-21.5%
O=C1CCC/C1=c1\s/c(=C/c2cccnc2)c(=O)n1-c1ccccc1,25.6,17.8%

Compound,inhibition [1] [%],inhibition [2]
COc1ccc(S(=O)(=O)N(C)C[C@H]2Oc3c(NC(=O)Nc4c(C)noc4C)cccc3C(=O)N([C@H](C)CO)C[C@@H]2C)cc1,6.86,9.48%
Clc1ccc(C2NCCc3sccc32)cc1 (centres undefined),-22,8.67%
Fc1ccc2[nH]c3c(NCc4ccccc4)ncnc3c2c1,2.59,20.2%
O=C(Nc1ccccc1N1CCOCC1)c1cc(-c2ccncc2)nc2ccccc12,-29.7,2.98%
O=C(OCC(=O)N1CCN(S(=O)(=O)c2ccc(Cl)cc2)CC1)c1cccc(OC(F)F)c1,-50.5,-5.85%
CN1CCN(c2ccccc2/C=C2/C(=O)Nc3ccccc32)CC1,-7.17,10.8%
Cc1cc2c(OCC(O)CNCc3ccco3)cccc2[nH]1 (centres undefined),-14.2,-11.1%
COc1ccc(O)c(C2(O)C(=O)c3ccccc3C2=O)c1,-5.99,3.91%
O=C(Nc1ccc2c(c1)N(S(=O)(=O)c1cccs1)CCC2)c1c(F)cccc1F,-8.08,-5.05%
CC(=O)Nc1ccc(NC(=O)C(C)OC(=O)CCSc2ccccc2Cl)cc1 (centres undefined),-6.34,4.67%
CCOc1cccc2cc(C(=O)N3CC(C)OC(C)C3)c(=O)oc12 (centres undefined),-9.95,-2.83%
COc1ccccc1/C=N/NC(=O)CN(C1=NS(=O)(=O)c2ccccc21)c1ccccc1,-2.78,0.92%
O=c1ccc2c(ccc3ncccc32)o1,18.8,8.67%
O=C(Nc1ccc(Oc2ccccc2)cc1)c1ccc2sc([C@H]3C[C@H](O)[C@@H](CO)O3)nc2c1,-13.8,19.3%
OC[C@@H]1CN(Cc2ccc(-c3ccccc3)cc2)C[C@H](n2cnc3c(NCc4ccncc4)ncnc32)O1,10.1,28.9% (active)
COc1ccc(CCNc2c3ccccc3nc3ccccc23)cc1OC,-6.86,26.2% (active)
